{
  "source": "the supplement of paper PMC8728848",
  "assay_in_all_cases": "glycan array binding signal (z-score within array); higher = stronger binding",
  "conditions_in_all_cases": "glycan notation: IUPAC condensed, linker removed",
  "key": {"[1]": {"biological_target": "Fuc(a1-2)Gal(b1-4)GlcNAc(b1-3)Gal(b1-4)GlcNAc(b1-3)Gal(b1-4)GlcNAc", "how_it_was_run": "(§1)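 Negative Z-scores can be read as non-binding. The Z-score is calculated within each array and then averaged across arrays of one protein sequence at different concentrations or buffers and across linkers. Arrays, 3228 in all, were curated from the Consortium for Functional Glycomics database and kept only where the protein sequence was available.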"}, "[2]": {"biological_target": "Fuc(a1-2)[GalNAc(a1-3)]Gal", "how_it_was_run": "as §1"}, "[3]": {"biological_target": "Gal(a1-3)[Gal(a1-4)]Gal(b1-4)GlcNAc", "how_it_was_run": "as §1"}, "[4]": {"biological_target": "Gal(b1-4)GalNAc(a1-3)[Fuc(a1-2)]Gal(b1-4)GlcNAc", "how_it_was_run": "as §1"}, "[5]": {"biological_target": "Gal3S(b1-3)GalNAc", "how_it_was_run": "as §1"}, "[6]": {"biological_target": "Gal3S(b1-4)GlcNAc", "how_it_was_run": "as §1"}, "[7]": {"biological_target": "Gal4S(b1-4)GlcNAc", "how_it_was_run": "as §1"}, "[8]": {"biological_target": "GlcNAc(b1-4)GlcNAc(b1-4)GlcNAc", "how_it_was_run": "as §1"}, "[9]": {"biological_target": "Man(a1-2)Man(a1-6)[Man(a1-3)]Man(a1-6)[Man(a1-2)Man(a1-2)Man(a1-3)]Man(b1-4)GlcNAc(b1-4)GlcNAc", "how_it_was_run": "as §1"}, "[10]": {"biological_target": "Neu5Ac(a2-8)Neu5Ac(a2-3)[GalNAc(b1-4)]Gal(b1-4)Glc", "how_it_was_run": "as §1"}, "[11]": {"biological_target": "Neu5Ac(a2-8)Neu5Ac(a2-8)Neu5Ac(a2-3)Gal(b1-4)Glc", "how_it_was_run": "as §1"}, "[12]": {"biological_target": "Neu5Gc(a2-3)Gal(b1-4)Glc", "how_it_was_run": "as §1"}, "[13]": {"biological_target": "Fuc(a1-2)Gal(b1-4)GlcNAc(b1-3)[Fuc(a1-2)Gal(b1-4)GlcNAc(b1-6)]GalNAc", "how_it_was_run": "as §1"}, "[14]": {"biological_target": "Fuc(a1-2)Gal6S(b1-3)GlcNAc", "how_it_was_run": "as §1"}, "[15]": {"biological_target": "Fuc(a1-2)[GalNAc(a1-3)]Gal(b1-3)GlcNAc(b1-2)Man(a1-3)[Fuc(a1-2)[GalNAc(a1-3)]Gal(b1-3)GlcNAc(b1-2)Man(a1-6)]Man(b1-4)GlcNAc(b1-4)[Fuc(a1-6)]GlcNAc", "how_it_was_run": "as §1"}, "[16]": {"biological_target": "Fuc(a1-2)[GalNAc(a1-3)]Gal(b1-4)GlcNAc", "how_it_was_run": "as §1"}, "[17]": {"biological_target": "Fuc(a1-3)GlcNAc", "how_it_was_run": "as §1"}, "[18]": {"biological_target": "Fuc(a1-3)[Gal(b1-4)]GlcNAc(b1-3)Gal(b1-4)[Fuc(a1-3)]GlcNAc", "how_it_was_run": "as §1"}, "[19]": {"biological_target": "Fuc(a1-3)[Gal(b1-4)]GlcNAc6S", "how_it_was_run": "as §1"}, "[20]": {"biological_target": "Gal(b1-3)Gal", "how_it_was_run": "as §1"}, "[21]": {"biological_target": "Gal(b1-3)GlcNAc", "how_it_was_run": "as §1"}, "[22]": {"biological_target": "Gal(b1-3)GlcNAc(b1-2)Man(a1-3)[Gal(b1-3)GlcNAc(b1-2)Man(a1-6)]Man(b1-4)GlcNAc(b1-4)[Fuc(a1-6)]GlcNAc", "how_it_was_run": "as §1"}, "[23]": {"biological_target": "Gal(b1-3)GlcNAc(b1-3)Gal(b1-4)Glc", "how_it_was_run": "as §1"}, "[24]": {"biological_target": "Gal(b1-3)GlcNAc(b1-6)GalNAc", "how_it_was_run": "as §1"}, "[25]": {"biological_target": "Gal(b1-3)GlcNAc(b1-6)[Gal(b1-3)]GalNAc", "how_it_was_run": "as §1"}, "[26]": {"biological_target": "Gal(b1-3)[GlcNAc(b1-6)]GalNAc", "how_it_was_run": "as §1"}, "[27]": {"biological_target": "Gal(b1-4)GlcNAc(b1-2)Man(a1-3)[Gal(b1-4)GlcNAc(b1-2)Man(a1-6)][GlcNAc(b1-4)]Man(b1-4)GlcNAc(b1-4)[Fuc(a1-6)]GlcNAc", "how_it_was_run": "as §1"}, "[28]": {"biological_target": "Gal(b1-4)GlcNAc(b1-2)[Gal(b1-4)GlcNAc(b1-4)]Man(a1-3)[Gal(b1-4)GlcNAc(b1-2)Man(a1-6)]Man(b1-4)GlcNAc(b1-4)GlcNAc", "how_it_was_run": "as §1"}, "[29]": {"biological_target": "Gal(b1-4)GlcNAc(b1-3)Gal(b1-4)GlcNAc(b1-2)Man(a1-3)[Gal(b1-4)GlcNAc(b1-3)Gal(b1-4)GlcNAc(b1-2)Man(a1-6)]Man(b1-4)GlcNAc(b1-4)GlcNAc", "how_it_was_run": "as §1"}, "[30]": {"biological_target": "Gal(b1-4)GlcNAc(b1-3)Gal(b1-4)GlcNAc(b1-3)Gal(b1-4)GlcNAc(b1-2)Man(a1-3)[Gal(b1-4)GlcNAc(b1-3)Gal(b1-4)GlcNAc(b1-3)Gal(b1-4)GlcNAc(b1-2)Man(a1-6)]Man(b1-4)GlcNAc(b1-4)GlcNAc", "how_it_was_run": "as §1"}, "[31]": {"biological_target": "Gal(b1-4)GlcNAc(b1-3)Gal(b1-4)GlcNAc(b1-3)Gal(b1-4)GlcNAc(b1-2)[Gal(b1-4)GlcNAc(b1-3)Gal(b1-4)GlcNAc(b1-3)Gal(b1-4)GlcNAc(b1-6)]Man(a1-6)[Gal(b1-4)GlcNAc(b1-3)Gal(b1-4)GlcNAc(b1-3)Gal(b1-4)GlcNAc(b1-2)Man(a1-3)]Man(b1-4)GlcNAc(b1-4)[Fuc(a1-6)]GlcNAc", "how_it_was_run": "as §1"}, "[32]": {"biological_target": "Gal(b1-4)GlcNAc(b1-3)Gal(b1-4)GlcNAc(b1-3)Gal(b1-4)GlcNAc(b1-3)Gal(b1-4)GlcNAc(b1-2)Man(a1-3)[Gal(b1-4)GlcNAc(b1-3)Gal(b1-4)GlcNAc(b1-3)Gal(b1-4)GlcNAc(b1-3)Gal(b1-4)GlcNAc(b1-2)Man(a1-6)]Man(b1-4)GlcNAc(b1-4)[Fuc(a1-6)]GlcNAc", "how_it_was_run": "as §1"}, "[33]": {"biological_target": "Gal(b1-4)GlcNAc(b1-3)Gal(b1-4)GlcNAc(b1-3)[Gal(b1-4)GlcNAc(b1-3)Gal(b1-4)GlcNAc(b1-6)]GalNAc", "how_it_was_run": "as §1"}, "[34]": {"biological_target": "Gal(b1-4)GlcNAc(b1-3)Gal(b1-4)GlcNAc(b1-6)[Gal(b1-3)]GalNAc", "how_it_was_run": "as §1"}, "[35]": {"biological_target": "Gal(b1-4)GlcNAc(b1-3)[GlcNAc(b1-6)]Gal(b1-4)GlcNAc", "how_it_was_run": "as §1"}, "[36]": {"biological_target": "Gal3S(b1-4)[Fuc(a1-3)]GlcNAc6S", "how_it_was_run": "as §1"}, "[37]": {"biological_target": "Gal6P(b1-4)GlcNAc", "how_it_was_run": "as §1"}, "[38]": {"biological_target": "GlcA3S(b1-3)Gal(b1-4)GlcNAc(b1-2)Man", "how_it_was_run": "as §1"}, "[39]": {"biological_target": "GlcNAc(a1-4)Gal(b1-4)GlcNAc(b1-3)Gal(b1-4)[Fuc(a1-3)]GlcNAc(b1-3)Gal(b1-4)[Fuc(a1-3)]GlcNAc", "how_it_was_run": "as §1"}, "[40]": {"biological_target": "GlcNAc(b1-3)Gal(b1-4)GlcNAc(b1-2)[GlcNAc(b1-3)Gal(b1-4)GlcNAc(b1-6)]Man(a1-6)[GlcNAc(b1-3)Gal(b1-4)GlcNAc(b1-2)Man(a1-3)]Man(b1-4)GlcNAc(b1-4)GlcNAc", "how_it_was_run": "as §1"}, "[41]": {"biological_target": "GlcNAc(b1-3)Gal(b1-4)GlcNAc(b1-3)Gal(b1-4)GlcNAc", "how_it_was_run": "as §1"}},
  "note": "The entries come from a sample that favours the strongest signals as a whole.",
  "data": [
    {"binder": "RegIIIgamma (Mus musculus), O09049 (protein) MLPRITITIMSWMLLSCLMLLSQVQGEVAKKDAPSSRSSCPKGSRAYGSYCYALFSVSKNWYDADMACQKRPSGHLVSVLSGAEASFLSSMIKSSGNSGQYVWIGLHDPTLGYEPNRGGWEWSNADVMNYINWETNPSSSSGNHCGTLSRASGFLKWRENYCNLELPYVCKFKA", "values": [
      {"measurement": "glycan array binding signal (z-score)", "setting": "[1]", "value": 0.632},
      {"measurement": "glycan array binding signal (z-score)", "setting": "[2]", "value": -0.258},
      {"measurement": "glycan array binding signal (z-score)", "setting": "[3]", "value": 0.491},
      {"measurement": "glycan array binding signal (z-score)", "setting": "[4]", "value": -0.228},
      {"measurement": "glycan array binding signal (z-score)", "setting": "[5]", "value": -0.134},
      {"measurement": "glycan array binding signal (z-score)", "setting": "[6]", "value": -0.128},
      {"measurement": "glycan array binding signal (z-score)", "setting": "[7]", "value": 1.17},
      {"measurement": "glycan array binding signal (z-score)", "setting": "[8]", "value": -0.185},
      {"measurement": "glycan array binding signal (z-score)", "setting": "[9]", "value": -0.06},
      {"measurement": "glycan array binding signal (z-score)", "setting": "[10]", "value": -0.133},
      {"measurement": "glycan array binding signal (z-score)", "setting": "[11]", "value": -0.163},
      {"measurement": "glycan array binding signal (z-score)", "setting": "[12]", "value": -0.148}
    ]},
    {"binder": "MPA (Maclura pomifera), P18674 (protein) GVTFDDGAYTGIREINFEYNSETAIGGLRVTYDLNGMPFVAEDHKSFITGFKPVKISLEFPSEYIVEVSGYVGKVEGYTVIRSLTFKTNKQTYGPYGVTNGTPFSLPIENGLIVGFKGSIGYWLDYFSIYLSL", "values": [
      {"measurement": "glycan array binding signal (z-score)", "setting": "[13]", "value": -0.236},
      {"measurement": "glycan array binding signal (z-score)", "setting": "[14]", "value": -0.247},
      {"measurement": "glycan array binding signal (z-score)", "setting": "[15]", "value": -0.363},
      {"measurement": "glycan array binding signal (z-score)", "setting": "[16]", "value": -0.227},
      {"measurement": "glycan array binding signal (z-score)", "setting": "[17]", "value": -0.164},
      {"measurement": "glycan array binding signal (z-score)", "setting": "[18]", "value": -0.148},
      {"measurement": "glycan array binding signal (z-score)", "setting": "[19]", "value": 0.042},
      {"measurement": "glycan array binding signal (z-score)", "setting": "[3]", "value": -0.119},
      {"measurement": "glycan array binding signal (z-score)", "setting": "[20]", "value": -0.079},
      {"measurement": "glycan array binding signal (z-score)", "setting": "[21]", "value": -0.201},
      {"measurement": "glycan array binding signal (z-score)", "setting": "[22]", "value": -0.074},
      {"measurement": "glycan array binding signal (z-score)", "setting": "[23]", "value": -0.157},
      {"measurement": "glycan array binding signal (z-score)", "setting": "[24]", "value": -0.363},
      {"measurement": "glycan array binding signal (z-score)", "setting": "[25]", "value": -0.291},
      {"measurement": "glycan array binding signal (z-score)", "setting": "[26]", "value": -0.112},
      {"measurement": "glycan array binding signal (z-score)", "setting": "[27]", "value": -0.26},
      {"measurement": "glycan array binding signal (z-score)", "setting": "[28]", "value": -0.046},
      {"measurement": "glycan array binding signal (z-score)", "setting": "[29]", "value": 3.21},
      {"measurement": "glycan array binding signal (z-score)", "setting": "[30]", "value": 8.11},
      {"measurement": "glycan array binding signal (z-score)", "setting": "[31]", "value": 2.44},
      {"measurement": "glycan array binding signal (z-score)", "setting": "[32]", "value": 4.26},
      {"measurement": "glycan array binding signal (z-score)", "setting": "[33]", "value": 4},
      {"measurement": "glycan array binding signal (z-score)", "setting": "[34]", "value": 2.93},
      {"measurement": "glycan array binding signal (z-score)", "setting": "[35]", "value": -0.172},
      {"measurement": "glycan array binding signal (z-score)", "setting": "[36]", "value": -0.226},
      {"measurement": "glycan array binding signal (z-score)", "setting": "[37]", "value": -0.561},
      {"measurement": "glycan array binding signal (z-score)", "setting": "[38]", "value": -0.571},
      {"measurement": "glycan array binding signal (z-score)", "setting": "[39]", "value": -0.148},
      {"measurement": "glycan array binding signal (z-score)", "setting": "[40]", "value": 5.1},
      {"measurement": "glycan array binding signal (z-score)", "setting": "[41]", "value": -0.233}
    ]}
  ]
}
